Records with an inconclusive call do not appear. A call without a number means that no potency is given here. A number with no mark means an inactive call. Calls of active or inactive are those of the source. The call rests on the fitted dose curve; in most records, active means well fitted cell-killing curve with a large enough effect; inconclusive means small, poorly fitted or top-dose-only effect, or effect the other way; inactive means no such curve, though single readings can be large or run the other way.
Potency means the concentration at half of the fitted maximal effect.

A short description of this assay: Viability qHTS for spleen associated tyrosine kinase inhibitor (SYKi) naive MV4-11 cells (AID 1963823). Further: nearly all actives have a fitted effect of over 40% in size. The following applies: MV4-11 AML viability, CellTiter-Glo luminescence, 72 h; series mostly up to 45 µM. Put shortly:
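SYKi-naive MV4-11 AML cells, 500 per well, were exposed to library compounds for 72 hr at 37 C, 5% CO2. Viability was then read by CellTiter-Glo luminescence after 10 min at room temperature.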
On the technique in general: In qHTS, concentration-response curves come from the screen itself.
Consider `CC(C)(C)Nc1nc(Nc2ccc(C(N)=O)cc2)cc(N)c1C#N`, for which the Potency was 1640 nM (active). As for `CC1OC(O[C@H]2CC[C@@]3(C)C(CC[C@]4(C)C3CC=C3C5CC(C)(C)CC[C@]5(C(=O)OC5OC(CO)C(OC6OC(COC7OCC(O)C(O)C7O)C(O)C(O)C6O)C(O)C5O)CC[C@]34C)C2(C)C)C(O)C(O)C1OC1OCC(OC2OCC(O)C(O)C2O)C(O)C1O` (stereo partly specified), the Potency is 155 nM (active). For `N#CCc1ccc(O)cc1O[C@@H]1O[C@H](CO)[C@@H](O)[C@H](O)[C@H]1O`, the Potency result was “inactive”. On the same count and under the same terms, as for `NC(=O)c1ccc(OCC2NC(=O)C3CCCN3C2=O)cc1` (stereo unspecified), the entry is “inactive”. As for `CC[C@H]1OC(=O)[C@H](C)C(=O)[C@H](C)[C@@H](OC2O[C@H](C)C[C@H](N(C)C)[C@H]2O)[C@@H](C)C[C@@H](C)C(=O)/C=C/[C@]1(C)O` (stereo partly specified), the Potency result was “inactive”. As for `C[C@@H]1O[C@@H](O[C@H]2[C@H](OC(=O)[C@]34CCC(C)(C)C[C@H]3C3=CCC5[C@@]6(C)C[C@H](O)[C@H](O[C@@H]7O[C@H](CO)[C@@H](O)[C@H](O)[C@H]7O)[C@@](C)(CO)C6[C@H](O)C[C@@]5(C)[C@]3(C)CC4)OC[C@H](O)[C@@H]2O)[C@H](O)[C@H](O)[C@H]1O[C@@H]1OC[C@@H](O)[C@H](O[C@@H]2OC[C@](O)(CO)[C@H]2O)[C@H]1O` (stereo partly specified), the viability (% of control) is 85.2% [at 9.25 µM].
